Bioassay records deposited in PubChem by Broad Institute.
Shown is part of a subset that was picked to be rich in hits.
Shh pathway inh – Sonic Hedgehog pathway inhibition; 22,000 tested, 2.1% active; Shh-LIGHT2 Gli-luciferase reporter, 30 h; inhibition, % (no concentration beside the values);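 active = mean inhibition across valid replicates above about 65%, limit read from the data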;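 note: pathway switched on by Shh-conditioned medium diluted 1 in 25 in low serum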
BJeLR viability – BJeLR cell viability reduction. viability loss activity score, % (test concentration not listed). AID 2275. 30,000 tested, 0.64% active. BJeLR fibroblasts viability, CellTiterGlo ATP luminescence, 48 h; HRASV12, hTERT and SV40 LT/ST transformed; in the data active = viability loss activity score above about 50%;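 note: higher score means fewer live cells and less ATP luminescence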
An asterisk follows results filed as active; ? = inconclusive; nt = no result shown.

SMILES	Shh pathway inh	BJeLR viability
CSC1=NC2(CCCCC2)NC2=C1CCCC2	-14	-1
CCc1c(C)c(C#N)c2[nH]c3ccccc3n2c1=O	nt	101*
CC1(C)CC(=O)C=C(Sc2nc3cc(Cl)ccc3s2)C1	?	69*
O=C1/C(=C/c2cc(Br)cs2)CCC1C1CCCC1 (stereo not given)	nt	-1
N#Cc1cc(C#N)c(SCC(=O)NCc2ccco2)nc1N	-36	-2
CCOc1ccccc1N1C(=O)C2C(c3ccccc3)C=CC(c3ccccc3)C2C1=O (stereo not given)	nt	0
NC(=O)Nc1nc2ccccc2[nH]c1=O	nt	-3
CC(C)CNC(=O)N1c2ccccc2Sc2ccccc21	nt	9
COc1ccc(N(C)C(=O)c2cn(C3CCCC3)c(=O)c3c2c2ccccc2n3C)cc1	nt	0
O=C(NC1CCCCC1)N1c2ccccc2CCc2ccccc21	nt	-1
O=C(OCn1nnc2ccccc2c1=O)C12CC3CC(CC(C3)C1)C2	nt	0
C[C@@H]1C[C@H]2[C@@H]3CCC4=CC(=O)C=C[C@]4(C)[C@@]3(F)[C@@H](O)C[C@]2(C)[C@@]1(O)C(=O)CO	18	-7
C[C@H]1CN([C@@H](C)CO)C(=O)c2cccc(NC(=O)Nc3ccc4c(c3)OCO4)c2O[C@H]1CN(C)S(=O)(=O)c1ccc(F)cc1	101*	1
COc1ccc(-c2c(C(F)(F)F)oc3c(CN4CCCC(C)C4)c(O)ccc3c2=O)cc1OC (stereo not given)	nt	8
CCOc1ccc(C(=O)Nc2cc(C)ccn2)cc1	nt	90*
C[C@@H]1CN([C@@H](C)CO)C(=O)c2cccc(NC(=O)C3CCOCC3)c2O[C@H]1CN(C)S(=O)(=O)c1ccc(Cl)cc1	-11	-2
CN(Cc1ccccc1)c1nc2c(S(=O)(=O)c3ccccc3)nnn2c2ccccc12	nt	-2
COC(=O)CSc1nnc(CNC(=O)c2ccccc2F)n1Cc1ccccc1	nt	-2
C[C@@H]1C[C@H]2OCC3=CCC[C@H]([C@]1(CC(O)c1ccoc1)C(=O)O)[C@]32CO (stereo not given in full)	-22	92*
CCOC(=O)c1ccc(NC(=O)c2oc3c(c2C)-c2nn(Cc4ccc(C)cc4)cc2CC3)cc1	nt	3
O[C@@H]1[C@@H](O)C=C2CCN3Cc4cc5c(cc4[C@H]1C23)OCO5 (stereo not given in full)	96*	24
C[C@@H]1CN([C@@H](C)CO)C(=O)Cc2cc(NC(=O)Nc3ccc(C(F)(F)F)cc3)ccc2O[C@@H]1CN(C)C(=O)Nc1ccc2c(c1)OCO2	83*	nt
Cc1ccc2nc(-c3ccccc3)cn2c1	nt	78*
C[C@@H]1O[C@@H](O[C@H]2[C@H](O[C@H]3CC[C@@]4(C)C(CC[C@]5(C)C4C=C[C@]46OC[C@@]7(CCC(C)(C)C[C@H]74)[C@@H](O)C[C@]65C)[C@]3(C)CO)O[C@H](CO)[C@@H](O)[C@@H]2O[C@@H]2O[C@H](CO)[C@@H](O[C@@H]3O[C@@H](C)[C@H](O)[C@@H](O)[C@H]3O)[C@H](O)[C@H]2O)[C@H](O)[C@H](O)[C@H]1O (stereo not given in full)	104*	nt
CCCN(C(=O)Cn1ncc2c1-c1ccccc1OC2)c1ccc(Cl)c(Cl)c1	nt	-3
SMILES	Shh pathway inh	BJeLR viability
C[C@H](CO)N1C[C@H](C)[C@H](CN(C)Cc2ccc(Oc3ccccc3)cc2)Oc2ccc(NC(=O)NC3CCCCC3)cc2C1=O	nt	2
COc1cccc(NC(=O)Cn2c3ccccc3c3nc(=O)cc(C)n32)c1	nt	-2
Cc1ccc(S(=O)(=O)Nc2ccc3c(c2)C(=O)N([C@H](C)CO)C[C@H](C)[C@@H](CN(C)Cc2ccccc2)OCCCC[C@@H](C)O3)cc1	68*	nt
CCc1cccc2c(C(C(=O)c3ccccc3)c3c[nH]c4c(CC)cccc34)c[nH]c12	27	-1
Cc1ccccc1C(=O)Nc1cccc(-c2cn3ccccc3n2)c1	nt	5
O=C(NCCc1ccccc1)C1(S(=O)(=O)c2ccc(Cl)cc2)CC1	nt	5
CCc1ccc(-c2nc(CN3CCC(C(=O)NC4CC4)CC3)c(C)o2)cc1	nt	-1
COc1cc(/C=C\C(=O)O)cc(OC)c1OC	21	nt
C[C@H](CO)N1C[C@H](C)[C@@H](CN(C)S(=O)(=O)c2ccc(F)cc2)Oc2c(NC(=O)Nc3ccc(F)cc3)cccc2C1=O	29	-1
Cc1ccc(S(=O)(=O)N(C)C[C@@H]2Oc3c(NC(=O)Nc4ccc5c(c4)OCO5)cccc3C(=O)N([C@H](C)CO)C[C@@H]2C)cc1	115*	-3
CC(C)CC1NC(=O)C(CC(C)C)N(O[C@@H]2O[C@H](COC(=O)CCC(=O)O)[C@@H](O)[C@H](O)[C@H]2O)C1=O (stereo not given in full)	74*	47
C[C@H]1CN([C@@H](C)CO)C(=O)c2cccc(NC(=O)Nc3ccccc3)c2O[C@@H]1CN(C)Cc1ccc(C(F)(F)F)cc1	5	-3
CCC(C)OC(=O)CSc1ncnc2sc3c(c12)CCC(C)C3 (stereo not given)	nt	-6
CN1CCN2c3ncccc3Cc3ccccc3C2C1 (stereo not given)	-17	-2
O=C(CN1CCc2ccccc21)Nc1scc2c1c(=O)oc1ccccc12	6	4
C[C@@H]1O[C@@H](O[C@H]2[C@H](O[C@H]3CC[C@@]4(C)C(CC[C@]5(C)C4CC=C4C6CC(C)(C)CC[C@]6(C(=O)O[C@@H]6O[C@H](CO[C@@H]7O[C@H](CO)[C@@H](O[C@@H]8O[C@@H](C)[C@H](O)[C@@H](O)[C@H]8O)[C@H](O)[C@H]7O)[C@@H](O)[C@H](O)[C@H]6O)CC[C@]45C)[C@]3(C)CO)OC[C@H](O)[C@@H]2O)[C@H](O)[C@H](O)[C@H]1O (stereo not given in full)	-8	nt
C[C@H](CO)N1C[C@H](C)[C@H](CN(C)Cc2ccc(Oc3ccccc3)cc2)Oc2ccc(NC(=O)C3CCCCC3)cc2CC1=O	18	nt
Cc1nc(-c2ccc(S(=O)(=O)N3CCCc4ccccc43)s2)cs1	nt	56*
N#Cc1cc2c(OCC(O)CN3CCN(C(c4ccccc4)c4ccccc4)CC3)cccc2[nH]1 (stereo not given)	103*	1
O=C1N=C(c2cccc(O)c2)c2ccccc2Nc2ccccc21	86*	-4
Cc1cc(C(C)(C)C)c(O)c(C(C)(C)C)c1	-5	-3
COc1cc(-c2noc(-c3c(-c4ccccc4Cl)noc3C)n2)cc(OC)c1OC	nt	-6
CCCCCC(=O)Cc1cc(O)c(O)c2c1C(=O)Oc1cc(O)c(C(=O)O)c(CCCCC)c1O2	75*	99*
COc1cc2c(c(OC)c1OC)-c1ccc(OC)c(=O)cc1[C@@H](NC(C)=O)CC2	91*	60*
CC1CCCCC1NC(=O)c1ccc2c(=O)n(CCCN3CCCC3=O)c(=S)[nH]c2c1 (stereo not given)	nt	4
COc1ccc(C(=O)Nc2ccc(-c3cn4ccccc4n3)cc2)cc1	nt	8
C[C@H]1CN([C@@H](C)CO)C(=O)c2cccc(NC(=O)Nc3ccc(C(F)(F)F)cc3)c2O[C@H]1CN(C)S(=O)(=O)c1ccc(Cl)cc1	105*	0
C[C@@H]1CCCCO[C@H](CN(C)Cc2ccncc2)[C@@H](C)CN([C@H](C)CO)C(=O)c2cc(NS(=O)(=O)c3cccs3)ccc2O1	16	nt
O=C(NCCCN1CCOCC1)NCc1cccc2ccccc12	nt	1
